Bioassay records as filed in PubChem.
This is a sample that favours compounds with a hit; in the whole collection about 3.8% have one here.
FGF22 binding: FGF22 (human) thermal shift binding; recombinant FGF22 thermal shift, SYPRO orange fluorescence; percent of sucrose octasulfate shift, DMSO zero; activity (Tm shift, normalised), % at 9.99 µM; actives 1.5% (n = 340,000); AID 651658;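 active means mean Tm shift, scaled 0 neutral to 100 positive control, at about 1.3% or above, every replicate too, limit read from the data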
rRNA inh HTS: inhibitors of bacterial rRNA selective over humanized ribosomes; E. coli WT GFP vs humanized-ribosome RFP mutants, fluorescence, 24 h; stronger effect = lower value; DMSO median 0, no signal -100; GFP signal change (wild-type ribosome), % (concentration not given with the values); actives 1.6% (n = 350,000);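 active means significant combined selectivity score with lowered wild-type GFP, culture density cut under 30%, mutant RFP and density less affected; inactive means any of these conditions unmet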
KLK7 zymogen act: proKLK7 (human) activation, primary screen; P49862; purified proKLK7, EDANS-DABCYL substrate fluorescence; 100% is mature enzyme control, 0% vehicle; activation, % at 7 µM; actives 0.9% (n = 370,000); AID 652039;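 active means activation above the mean of all tested compounds plus 3 SD, computed per campaign excluding outliers beyond control limits, cut at about 13% in these data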
ADAM17 inh: inhibits human ADAM17; P78536; recombinant ADAM17, EDANS/DABCYL FRET peptide cleavage; inhibition, % at 6.95 µM; actives 0.83% (n = 370,000); AID 720648;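 active means inhibition above the mean of compounds lying between control limits plus 3 SD, set per campaign, cut at about 8.5% in these data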
Target sequence (P78536 215-824 limits assumed): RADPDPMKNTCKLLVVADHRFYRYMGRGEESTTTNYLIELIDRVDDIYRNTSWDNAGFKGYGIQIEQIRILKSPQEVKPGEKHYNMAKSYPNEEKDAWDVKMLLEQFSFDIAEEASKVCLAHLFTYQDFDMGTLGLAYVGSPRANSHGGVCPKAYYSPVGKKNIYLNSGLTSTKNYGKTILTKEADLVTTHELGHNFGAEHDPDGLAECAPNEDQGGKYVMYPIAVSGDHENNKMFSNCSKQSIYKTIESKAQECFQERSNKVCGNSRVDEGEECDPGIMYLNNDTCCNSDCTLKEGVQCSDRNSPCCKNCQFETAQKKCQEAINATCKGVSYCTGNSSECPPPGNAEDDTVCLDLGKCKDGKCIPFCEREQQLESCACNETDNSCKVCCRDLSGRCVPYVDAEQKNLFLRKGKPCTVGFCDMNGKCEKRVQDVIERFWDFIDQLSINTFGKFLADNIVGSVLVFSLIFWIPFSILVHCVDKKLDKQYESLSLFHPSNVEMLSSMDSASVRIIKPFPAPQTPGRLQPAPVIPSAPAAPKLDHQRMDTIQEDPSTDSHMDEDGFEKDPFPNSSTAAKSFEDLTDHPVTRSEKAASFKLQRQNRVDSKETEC
ADAM10 inh: inhibitors of human ADAM10 | recombinant ADAM10, EDANS/DABCYL FRET peptide cleavage, 3 h | inhibition, % at 7 µM | actives 0.62% (n = 370,000);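 active means inhibition above a per-campaign cutoff equal to the mean of compounds falling between control-based bounds plus 3 SD, cut at about 20% in these data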
A number is an active result; n = inactive; x = not tested or not shown; ! = a repeat was not active.

SMILES	FGF22 binding	rRNA inh HTS	KLK7 zymogen act	ADAM17 inh	ADAM10 inh
NNC(=O)c1sc(-c2ccc(Cl)cc2)cc1N	44	n	n	n	n
CCOC(=O)CSc1ccc(C(=O)N2CCN(C)CC2)cc1[N+](=O)[O-]	43.3	n	n	n	n
COc1ccc(-c2nc3ccccc3n2Cc2ccc(C)cc2)cc1	x	x	n	n	n
Cc1ccc(/C=c2\s/c(=C(/C#N)C(=O)N3CCCC3)n(Cc3ccco3)c2=O)s1	x	n	n	n	20
Cc1[nH][nH]c(=O)c1/C=N/N1CCOCC1	42.9	n	n	n	n
NC(N)=N/N=C/c1cccc([N+](=O)[O-])c1O	43.4	n	n	n	n
COC(=O)CSc1nc(NCc2ccccc2)nc(N(C)C)n1	43	n	n	n	n
C[C@H]1CN([C@@H](C)CO)C(=O)Cc2cc(NC(=O)C3CC3)ccc2O[C@@H]1CN(C)Cc1ccc(Cl)c(Cl)c1	n	n	x	x	x
Cc1ccc(S(=O)(=O)N2CCCCC2)cc1NC(=O)CSc1nncn1-c1ccccc1	43.2	x	n	n	n
COc1ccccc1S(=O)(=O)N1C[C@H](O)COC[C@H]2O[C@@H](CC(=O)O)CC[C@@H]21	n	n	x	x	x
C[C@H](CO)N1C[C@H](C)[C@H](CN(C)C(=O)Nc2ccccc2)Oc2ccc(NC(=O)CCCCCC(=O)Nc3ccccc3N)cc2C1=O	n	n	x	x	x
CCOC(=O)CNC(=O)CN1CCCN(S(=O)(=O)c2ccc(Br)s2)CC1	x	x	n	n	n
COc1ccccc1N1N=C(c2ccc([N+](=O)[O-])cc2)CC1c1ccccc1 (stereo unspecified)	2.7	n	n	n	n
O=S(=O)(c1ccc(Cl)c(NC(=S)Nc2cccc(O)c2)c1)N1CCOCC1	1.7	n	n	n	n
CN1c2ccc(C#Cc3cccnc3)cc2[C@@H]2[C@@H](CCN2C(=O)C2CC2)[C@H]1CO	n	n	x	x	x
Cc1ccc(NC(=O)CC(NCC2CCCO2)C(=O)O)cc1C (stereo unspecified)	43	n	n	n	n
CCOc1ccc(N=Cc2ccc([N+](=O)[O-])cc2)c(O)c1	n	n	18	n	n
O=C1C=C(c2cccc(Cl)c2)C[C@@H](c2ccc(Cl)cc2)C1	n	n	n	n	n
O=C(Cc1ccccn1)NCC[C@@H]1CC[C@@H](NS(=O)(=O)c2ccc(Cl)cc2)[C@H](CO)O1	n	n	x	x	x
COc1ccc(CN(C)C[C@H]2OCCCC[C@H](C)Oc3ccc(NC(=O)Nc4ccccc4)cc3C(=O)N([C@H](C)CO)C[C@H]2C)cc1	n	n	x	x	x
O=C(NNC(=O)c1ccc([N+](=O)[O-])cc1)c1ccc(NS(=O)(=O)c2cccs2)cc1	n	n	n	n	n
O=S(=O)(CCSc1nc2ccccc2o1)c1nc2ccccc2s1	n	-32.0!	n	n	n
O=C(Cc1cccc2ccccc12)Nc1ccc2c(c1)C(=O)NC2=O	44	n	n	n	n
O=C(CCN1C(=O)C2C3CCC(C3)C2C1=O)Nc1ccccc1Cl (stereo unspecified)	n	n	n	n	n
C[C@H]1[C@@H]2C[C@@]3(O[C@H](c4ccccn4)N=C3C[C@@H]1c1ccccc1)N(Cc1ccncc1)C2=O	48.5	n	n	n	n
SMILES	FGF22 binding	rRNA inh HTS	KLK7 zymogen act	ADAM17 inh	ADAM10 inh
COc1ccc2c3c([nH]c2c1)[C@@H](CO)N(Cc1nccs1)CC31CN(C(=O)C2CCOCC2)C1	x	n	x	x	x
O=C(Oc1cccnc1)c1ccco1	x	x	n	n	n
O=C(C[C@@H]1CC[C@H]2[C@@H](COC[C@@H](O)CN2Cc2nccs2)O1)NCc1ccc(F)cc1	n	n	x	x	x
C[C@H](CO)N1C[C@H](C)[C@H](CN(C)CC2CC2)Oc2ccc(NC(=O)CCCCCC(=O)Nc3ccccc3N)cc2CC1=O	n	n	x	x	x
O=C(C[C@@H]1C[C@H]2c3cc(NC(=O)Nc4ccccc4F)ccc3O[C@H]2[C@H](CO)O1)NCc1cc(F)ccc1F	n	n	x	x	x
CS(=O)(=O)N1CC2(C1)[C@@H](c1ccccc1)[C@@H](CO)N2CCC(F)(F)F	n	n	x	x	x
CC1=C(O)C(=O)OC1c1c(Cl)cccc1Cl (stereo unspecified)	n	-29	n	n	n
Fc1cnc(Cl)nc1N1CCN(c2ccccc2)CC1	n	-22.5	n	n	n
O=C(Nc1ccccc1F)Nc1ccccc1N1CCCCC1	n	-31.2	n	n	n
COCCNC(=O)COc1ncnc2scc(-c3ccc(F)cc3)c12	43	n	n	n	n
O=C1CCCN1c1ccc(S(=O)(=O)N2CCCCC2)cc1[N+](=O)[O-]	n	n	n	n	n
COc1ccc(CN(C)C[C@H]2Oc3ccc(NC(=O)Nc4c(C)noc4C)cc3CC(=O)N([C@H](C)CO)C[C@@H]2C)cc1	n	n	x	x	x
COc1ccc(N(C(=O)CNC(=O)c2ccco2)C(C(=O)NC2CCCC2)c2ccco2)cc1 (stereo unspecified)	n	n	n	n	n
COc1ccc(/C=C/C(=O)N2CCN(c3ccccn3)CC2)cc1	n	-23	n	n	n
Cc1cccc(S(=O)(=O)N2CCCCN3[C@H](CO)[C@H](c4ccc(C#CC(C)C)cc4)[C@H]3C2)c1	n	-27	x	x	x
COc1ccc(C(=O)CSc2n[nH]c(=O)[nH]c2=O)cc1	42.9	n	n	n	n
COC(=O)N/N=C/c1cn(Cc2ccccc2Cl)c2ccccc12	n	-26	n	n	n
Cc1cc(F)ccc1S(=O)(=O)N1CCCOC1CNC(=O)C(=O)NCCc1c[nH]c2ccccc12 (stereo unspecified)	x	x	n	n	n
Cc1onc(-c2ccccc2)c1C(=O)NC(=S)NNC(=O)c1ccncc1	n	-36	n	n	n
C[C@H](CO)N1C[C@H](C)[C@@H](CN(C)S(C)(=O)=O)Oc2ncc(C#CC3CCCC3)cc2C1=O	n	n	x	x	x
C[C@H]1CN([C@@H](C)CO)C(=O)c2cc(NS(=O)(=O)c3ccc(Cl)cc3)ccc2O[C@@H]1CN(C)Cc1ccc(C(F)(F)F)cc1	x	n	x	x	x
COc1ccc(S(=O)(=O)Nc2ccc3c(c2)CC(=O)N([C@@H](C)CO)C[C@@H](C)[C@H](CN(C)C(=O)Nc2ccc(F)cc2)O3)cc1	n	n	x	x	x
Nc1nc(Nc2ccccc2)nc(N2CCOCC2)c1[N+](=O)[O-]	x	x	n	n	n
COc1cc(NC(=O)CCCOc2ccc(Cl)cc2Cl)c(C(=O)O)cc1OC	n	-30.9	n	n	n
O=[N+]([O-])c1ccc(O)c(C2=NNC(c3ccccc3F)C2)c1 (stereo unspecified)	n	-54.0	n	n	n
C[C@@H]1CN(C)C(=O)c2cccc(N(C)C)c2O[C@@H]1CN(C)S(C)(=O)=O	x	n	x	x	x
O=C(Oc1cccc(OC(=O)c2ccco2)c1)c1ccco1	n	-22.9	n	n	n
CCC(=O)N1CCN(c2cc(NCC3CCCO3)c(F)cc2[N+](=O)[O-])CC1 (stereo unspecified)	n	n	n	n	n
CCCCc1c(O)nc2sc3cc(OC)ccc3n2c1=O	x	x	n	n	n
CC(C)(C)OC(=O)CNC(=O)c1[nH]cnc1C(=O)NCC(=O)OCc1ccccc1	n	n	n	n	n
